# Assays:
# Test in all cases: PBM binding z-score (relative to random genomic background probes); higher = stronger binding; sequences stand for … in GC…GCGATTGACAGCGTAGAATGAAGG
# [1] = system: FXR:RXRa (NR concentration 270 nM, RXRa partner concentration 90 nM)
# Summary of the method: (§1)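 Probes were double-stranded and carried 34-nt variable regions with direct-repeat seeds, single-nucleotide variants, half-site ablations and random human genomic background sequences, printed on custom Agilent 4×180K protein-binding microarrays. Arrays were incubated 1 h with ligand-free nuclear receptor dimers in PBS pH 7.4, 2% milk, 0.02% Triton X-100, 1 mM DTT, 0.2 mg/mL BSA and 0.4 mg/ml salmon testes DNA. Antibodies against each partner (one per run) detected binding, and scanned fluorescence was regression-normalized. Binding z-scores use the random background probes as reference.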
# [2] = system: LXRa:RXRa (NR concentration 270 nM, RXRa partner concentration 90 nM)
# Summary of the method: as §1
# [3] = system: LXRa homodimer (NR concentration 270 nM)
# Summary of the method: as §1
# [4] = system: LXRb:RXRa (NR concentration 270 nM, RXRa partner concentration 90 nM)
# Summary of the method: as §1
# [5] = system: LXRb homodimer (NR concentration 270 nM)
# Summary of the method: as §1
# [6] = system: PPARa:RXRa (NR concentration 270 nM, RXRa partner concentration 90 nM)
# Summary of the method: as §1
# [7] = system: PPARg:RXRa (NR concentration 180 nM, RXRa partner concentration 90 nM)
# Summary of the method: as §1
# [8] = system: PPARg:RXRa 270nM:90nM, anti-RXR (NR concentration 270 nM, RXRa partner concentration 90 nM)
# Summary of the method: as §1
# [9] = system: PPARg:RXRa 30nM:10nM, anti-RXR (NR concentration 30 nM, RXRa partner concentration 10 nM)
# Summary of the method: as §1
# [10] = system: PPARg:RXRa 90nM:30nM, anti-RXR (NR concentration 90 nM, RXRa partner concentration 30 nM)
# Summary of the method: as §1
# [11] = system: PPARg:RXRa DBDmut IVT, anti-RXR (DBD mutation: RXRa K156A/R161A, NR concentration 270 nM, RXRa partner concentration 90 nM)
# Summary of the method: as §1
# [12] = system: PPARg:RXRa IVT, anti-PPARg (NR concentration 270 nM, RXRa partner concentration 90 nM)
# Summary of the method: as §1
# [13] = system: PPARg DBDmut:RXRa IVT, anti-PPARg (DBD mutation: PPARg1 K132A/R137A, NR concentration 270 nM, RXRa partner concentration 90 nM)
# Summary of the method: as §1
# [14] = system: PPARg DBDmut IVT, anti-PPARg (DBD mutation: PPARg1 K132A/R137A, NR concentration 270 nM)
# Summary of the method: as §1
# [15] = system: PPARg homodimer (NR concentration 180 nM)
# Summary of the method: as §1
# [16] = system: PXR:RXRa (NR concentration 270 nM, RXRa partner concentration 90 nM)
# Summary of the method: as §1
# [17] = system: PXR homodimer (NR concentration 270 nM)
# Summary of the method: as §1
# [18] = system: RARa:RXR (NR concentration 270 nM, RXRa partner concentration 90 nM)
# Summary of the method: as §1
# [19] = system: RARa homodimer (NR concentration 270 nM)
# Summary of the method: as §1
# [20] = system: RARb:RXRa (NR concentration 270 nM, RXRa partner concentration 90 nM)
# Summary of the method: as §1
Sequence,PBM binding z-score [1],PBM binding z-score [2],PBM binding z-score [3],PBM binding z-score [4],PBM binding z-score [5],PBM binding z-score [6],PBM binding z-score [7],PBM binding z-score [8],PBM binding z-score [9],PBM binding z-score [10],PBM binding z-score [11],PBM binding z-score [12],PBM binding z-score [13],PBM binding z-score [14],PBM binding z-score [15],PBM binding z-score [16],PBM binding z-score [17],PBM binding z-score [18],PBM binding z-score [19],PBM binding z-score [20]
AGAATGAGGTTACTAAGATCAGGGAATTGCGGTC,1.46,1.24,-0.205,0.978,-0.137,2.62,2.35,2.48,0.629,1.7,4.08,3.37,0.676,0.112,0.638,0.828,0.241,1.37,-0.455,1.74
GCAGACATGTGAAACGCAGGTAACTCAGGGTGGC,-0.536,-0.654,-0.866,-0.864,-1.11,-0.505,0.622,-0.625,-0.725,-0.59,-0.934,-0.641,-0.654,-1.35,-1.78,-0.925,-0.866,-0.472,-0.769,-0.383
ACTAACGGGTCAACGAGGTTATAGCACGCGTATA,6.32,4.49,0.715,3.82,0.313,5.19,4.64,4.34,1.48,2.98,1.94,3.19,1.38,1.31,2.63,4.96,2.39,5.01,0.559,3.91
AGTCAAAGCTCAGGACGAGGTAACGTAAAGCACG,-0.244,-0.551,-0.393,-0.561,-0.87,-0.301,0.722,-0.305,-0.133,-0.117,-0.71,-0.0403,-0.126,-0.455,0.053,-0.435,-0.405,0.159,-0.547,-0.0865
CCTTACGGGTCACTGACAGGCTATAGCATTTGGA,4.95,3.52,-0.0559,3.1,-0.0175,4.91,3.88,4.36,1.54,2.83,3.84,3.67,0.647,-0.225,2.27,2.94,-0.147,3.69,0.758,3.76
GCAGACAGGTGAAACGCACGTAACTCAGGGTGGC,-0.552,-0.392,-0.524,-0.277,-0.898,0.511,0.771,0.0365,-0.437,-0.223,0.74,0.58,0.226,-0.35,-0.768,-0.397,-0.419,-0.0418,-0.719,0.539
ATCTCTAGGTAACCAAGTTCCGTGAATGCCGAAC,-0.0612,0.165,0.165,0.157,0.617,0.45,0.308,0.331,-0.073,0.181,3.6,2.9,0.664,0.557,0.453,0.03,0.0548,0.264,0.19,0.435

# From the supplement of paper PMC6555819
